The nature of assay [1]: APR_HepG2_CellCycleArrest_24hr: Apredica 24-hour HepG2 Assay for Cell Cycle Arrest (AID 2282905).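 Further: cell cycle arrest scored as ratio of 2N to 4N nuclear DNA content.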 The following applies: imaging, actives raise or lower the signal. The essentials: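 Cell cycle arrest is scored from nuclear DNA content measured by high-content imaging of Hoechst 33342-stained HepG2 cells following 24-hour treatment at ten concentrations up to 200 uM, with DMSO as baseline.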

Assay [2] is described as follows: APR_HepG2_NuclearSize_24hr: Apredica 24-hour HepG2 Assay for Nuclear Size (AID 2282907). The following applies: high-content imaging, actives raise or lower the signal. The procedure, abridged: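 Compounds in DMSO (final 0.5%) were added to human HepG2 hepatoma cells at ten concentrations up to 200 uM for 24 hr. Fixed nuclei were stained with Hoechst 33342, and nuclear diameter was quantified from automated images.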

The nature of assay [3]: APR_HepG2_CellLoss_24hr: Apredica 24-hour HepG2 Assay for Cell Loss (AID 2282908).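 On AC50: fit in both directions so a hit may be cell loss or gain.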 The note with it: high-content imaging. The essentials:
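Cell number is quantified by fluorescence imaging of Hoechst 33342-stained nuclei following dosing at 0.39–200 uM in 0.5% DMSO. Curves are fitted in both directions from the DMSO baseline.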

Assay [4] is described as follows: APR_HepG2_MicrotubuleCSK_24hr: Apredica 24-hour HepG2 Assay for Microtubule CSK Stabilty (AID 2282909). The note with it: HepG2 microtubule cytoskeleton imaging, actives raise or lower the signal. The essentials:
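Steps: dose HepG2 for 24 h (0.39–200 uM, 0.5% DMSO); fix 30 min in 3.7% formaldehyde at room temperature; permeabilize; stain alpha-tubulin 60 min; image microtubule cytoskeleton at 20x. Signal change fitted in both directions relative to DMSO.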

The nature of assay [5]: APR_HepG2_MitoticArrest_24hr: Apredica 24-hour HepG2 Assay for Mitotic Arrest (AID 2282910). The note with it: high-content imaging, actives raise or lower the signal. The essentials: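 HepG2 human liver cells were exposed to compounds at 0.39–200 uM (10 concentrations, duplicate) in 0.5% v/v DMSO for 24 hr, then fixed and immunostained for phospho-histone H3 with Hoechst 33342. Mitotic arrest came from HCS fluorescent imaging, fitted bidirectionally against DMSO.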

Assay [6] is described as follows: APR_HepG2_MitoMembPot_24hr: Apredica 24-hour HepG2 Assay for Mitochondrial Membrane Potential (AID 2282911). The note with it: imaging, actives raise or lower the signal. The procedure, abridged:
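Human hepatoma HepG2 cultures received ten compound concentrations up to 200 uM for 24 hr. Membrane-potential dye signal, captured by automated fluorescence microscopy, was scored for gain or loss against DMSO controls.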

Assay [7] in a line: APR_HepG2_MitoMass_24hr: Apredica 24-hour HepG2 Assay for Mitochondrial Mass (AID 2282912). The following applies: high-content imaging, actives raise or lower the signal. The essentials:
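The liver line HepG2 was dosed in duplicate across a 0.39–200 uM series, with final DMSO held at 0.5% v/v, and harvested at 24 hr. High-content imaging measured mitochondrial dye staining.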

Assay [8] in a line: APR_HepG2_p53Act_24hr: Apredica 24-hour HepG2 Assay for p53 Activation (AID 2282913).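 Further: p53 protein immunofluorescence averaged per cell in HepG2 with Hoechst nuclei.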 The note with it: high-content imaging, actives raise or lower the signal. The essentials:
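Automated fluorescence imaging quantifies p53 immunostaining in HepG2 cells after a 24 hr exposure (0.39–200 uM, duplicate, 0.5% DMSO). Nuclei are located by Hoechst 33342 staining.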

Assay [9] in a line: APR_HepG2_CellCycleArrest_72hr: Apredica 72-hour HepG2 Assay for Cell Cycle Arrest (AID 2282914). The following applies: high-content imaging, actives raise or lower the signal. The procedure, abridged: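 Cell cycle arrest in HepG2 was scored from nuclear DNA content after 72 hr compound treatment (0.39–200 uM). Activity, either gain or loss, was fitted against the DMSO baseline.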

A short description of assay [10]: APR_HepG2_CellLoss_72hr: Apredica 72-hour HepG2 Assay for Cell Loss (AID 2282915). The following applies: high-content imaging. The procedure, abridged:
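HepG2 cells were exposed for 72 hr to compounds at 0.39–200 uM (ten concentrations, duplicate) in 0.5% v/v final DMSO. Nuclei were stained with Hoechst 33342 after 3.7% formaldehyde fixation, imaged at 20x, and counted; fits bidirectional versus DMSO.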

A short description of assay [11]: APR_HepG2_P-H2AX_72hr: Apredica 72-hour HepG2 Assay for H2AX Phosphorylation (AID 2282916).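 Further: phospho-histone H2A.x immunostain intensity per cell marking DNA damage.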 The note with it: imaging, actives raise or lower the signal. The procedure, abridged:
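Following 72 hr treatment with 0.39–200 uM compound, HepG2 cells were formaldehyde-fixed, permeabilized and stained for phospho-H2A.x; signal was measured by high-content imaging and fitted bidirectionally against DMSO controls.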

A short description of assay [12]: APR_HepG2_MicrotubuleCSK_72hr: Apredica 72-hour HepG2 Assay for Microtubule CSK Stabilty (AID 2282919). The following applies: HepG2 microtubule cytoskeleton, high-content imaging, actives raise or lower the signal. The procedure, abridged:
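HepG2 human liver cells were dosed for 72 h at ten concentrations from 0.39 to 200 uM in duplicate (0.5% v/v DMSO final). Fixed, permeabilized cells were immunostained for alpha-tubulin (Cy5) with a Hoechst counterstain and imaged at 20x.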

Assay [13] in a line: APR_HepG2_P-H2AX_24hr: Apredica 24-hour HepG2 Assay for H2AX Phosphorylation (AID 2282920). The note with it: high-content imaging, actives raise or lower the signal. The procedure, abridged:
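Signal comes from a FITC-labeled secondary detecting phospho-histone H2A.x in fixed HepG2 cells, quantified by automated imaging at 20x. Dosing ran 24 hr across 0.39–200 uM with 0.5% v/v DMSO.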

A short description of assay [14]: APR_HepG2_StressKinase_72hr: Apredica 72-hour HepG2 Assay for Stress Kinase (AID 2282921). The following applies: HepG2 stress kinase (phospho-c-Jun) imaging, actives raise or lower the signal. The procedure, abridged: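 Fluorescence intensity of Cy3-tagged anti-phospho-c-Jun antibody, quantified per cell from Hoechst-defined nuclei across six images per well, served as the read-out following 72 h exposure (0.39–200 uM, 0.5% v/v DMSO).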

Assay [15] is described as follows: APR_HepG2_StressKinase_24hr: Apredica 24-hour HepG2 Assay for Stress Kinase (AID 2282922). The following applies: HepG2 stress kinase (phospho-c-Jun) imaging, actives raise or lower the signal. The essentials: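 HepG2 cells exposed 24 hr to compound at 0.39–200 uM (10 concentrations, duplicate), 0.5% v/v DMSO final. Fixed in 3.7% formaldehyde, permeabilized with Triton X-100, immunolabeled for phospho-c-Jun with Hoechst 33342; HCS fluorescence imaging, bidirectional fit versus DMSO.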

Assay [16] is described as follows: APR_HepG2_p53Act_72hr: Apredica 72-hour HepG2 Assay for p53 Activation (AID 2282923).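 Further: average cellular p53 protein immunofluorescence intensity in HepG2 cells.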 The following applies: high-content imaging, actives raise or lower the signal. The essentials:
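HepG2 monolayers receive test compounds in duplicate at ten concentrations (0.39 through 200 uM) for 72 hr. They are then formaldehyde-fixed, antibody-labelled for p53, Hoechst-stained and imaged, with activity fitted bidirectionally versus DMSO.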

Assay [17] can be described thus: APR_HepG2_MitoMass_72hr: Apredica 72-hour HepG2 Assay for Mitochondrial Mass (AID 2282924).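 Further: MitoTracker Red CMXRos stain intensity per cell imaged as mitochondrial mass.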 The following applies: high-content imaging, actives raise or lower the signal. The essentials:
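HepG2 cells were exposed for 72 hr to compounds at 0.39–200 uM (ten concentrations, duplicate, 0.5% v/v DMSO final). Live cells were stained with 250 nM MitoTracker Red CMXRos for 30 min, then fixed in 3.7% formaldehyde and imaged by HCS fluorescence.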

The nature of assay [18]: APR_HepG2_NuclearSize_72hr: Apredica 72-hour HepG2 Assay for Nuclear Size (AID 2282925). The note with it: high-content imaging, actives raise or lower the signal. The essentials:
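HepG2 cells were exposed to compounds at ten concentrations from 0.39 to 200 uM (duplicate, 0.5% DMSO final) for 72 hr. After fixation in 3.7% formaldehyde, nuclei were stained with Hoechst 33342 (2 ug/mL) and imaged at 20x.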

Assay [19] can be described thus: APR_HepG2_MitoMembPot_72hr: Apredica 72-hour HepG2 Assay for Mitochondrial Membrane Potential (AID 2282917). The following applies: imaging, actives raise or lower the signal. The procedure, abridged:
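HepG2 cells exposed 72 h to compounds at 0.39–200 uM (0.5% v/v DMSO, duplicates); MitoTracker Red CMXRos 250 nM loaded 30 min before 3.7% formaldehyde fixation, imaged by HCS fluorescence. Bidirectional fit versus DMSO.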

Assay [20] can be described thus: APR_HepG2_MitoticArrest_72hr: Apredica 72-hour HepG2 Assay for Mitotic Arrest (AID 2282918). The following applies: high-content imaging, actives raise or lower the signal. The essentials: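 Mitotic arrest in HepG2 is scored from phospho-histone H3 staining after 72 hr dosing across 0.39–200 uM, with DMSO at 0.5% v/v. Nuclei are identified by Hoechst 33342 and fluorescence intensity is quantified per cell.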

Active and inactive are the calls of the source. How the source made its calls: active means hit-call score of the fitted dose curve at least 0.9, where 1 is the maximum; inactive means score below 0.9.

This is an account of results in PubChem BioAssay (EPA / NIEHS).

On to `CN(C)c1ccc(N=NS(=O)(=O)O)cc1`, for which the half-maximal activity concentration (AC50) in [1] is 86.9 µM (active); in assay [9], 54.3 µM (active); in assay [10], 71.7 µM (active); in [16], 57 µM (active). For the same compound, the result in assay [2], in [3], in assay [4], in assay [5], in assay [6] and in [7] was inactive. Moreover, the compound was called inactive in assay [8], in assay [11], in [12], in assay [13], in [14] and in [15]. Moreover, the compound was classed as inactive in assay [17] and in assay [18].
In the case of `CCOc1cccc(-n2cc(C(=O)N3CCN(c4cc(C(=O)O)c5ccccc5c4)CC3)nc2-c2ccc(C)cc2)c1`, the half-maximal activity concentration (AC50) in assay [1] was 97.5 µM (active); in assay [3], 88.3 µM (active); in assay [4] it was 101 µM (active); in assay [5] it was 97.5 µM (active); in assay [7], 104 µM (active); in assay [8] it was 99.3 µM (active). The half-maximal activity concentration (AC50) is 96 µM (active) in assay [9]; 81.9 µM (active) in [10]; 89.5 µM (active) in assay [11]; 77.2 µM (active) in assay [20]; 90.4 µM (active) in assay [13]; 60.2 µM (active) in [14]. Moreover, the half-maximal activity concentration (AC50) in assay [16] was 76.1 µM (active). The compound was called inactive in [2], in assay [6], in [19], in [12], in assay [15] and in assay [17]. In addition, the result in assay [18] was inactive.
`CC(C)=CCC/C(C)=C/CO`: the call in assay [1], in assay [2], in assay [3], in [4], in assay [5] and in [6] was inactive. Also, the outcome in [7], in [8], in assay [9], in assay [11], in [19] and in [20] was inactive. Besides, the compound was called inactive in [12], in [13], in assay [14], in assay [15], in assay [17] and in [18]. In addition, the AC50 in [10] was 81.1 µM (active); in [16], 107 µM (active).
Turning to `CC(C)=CCCC(C)CCO` (stereo not drawn), the call in assay [1], in assay [2], in assay [3], in [4], in assay [5] and in assay [6] was inactive. For the same compound, the compound was classed as inactive in assay [7], in [8], in assay [11], in assay [19], in assay [12] and in assay [13]. The compound was classed as inactive in [14], in assay [15], in [16] and in [18]. Besides, the AC50 was 0.0388 µM (active) in [9], 0.0391 µM (active) in assay [10], 0.0229 µM (active) in [20] and 0.0391 µM (active) in [17].
For `CNCc1ccc(NC(=O)c2c[nH]c3c2C(=O)CCC3)cc1`, the outcome in [1], in assay [2], in [3], in assay [4], in assay [5] and in [6] was inactive. The compound was classed as inactive in assay [7], in assay [8], in assay [9], in [11], in assay [19] and in assay [12]. For the same compound, the compound was called inactive in assay [13], in assay [14], in assay [15], in [16] and in assay [17]. For the same compound, the AC50 in assay [10] was 73.7 µM (active).
In the case of `CC1(C)C(=O)N(Br)C(=O)N1Br`, the compound was classed as inactive in [1], in assay [2], in assay [3], in assay [4], in assay [5] and in assay [6]. In addition, the compound was called inactive in assay [7], in assay [8], in assay [9], in assay [10], in assay [11] and in assay [19]. Further, the compound was classed as inactive in assay [20], in [12], in [13], in assay [14], in assay [15] and in assay [16]. Further, the compound was called inactive in assay [17].
For `O=C1CCCCCN1`, the result in [1], in assay [2], in [3], in assay [4], in assay [5] and in assay [6] was inactive. Moreover, the compound was classed as inactive in assay [7], in assay [8], in assay [9], in assay [10], in assay [11] and in assay [20]. For the same compound, the call in [12], in assay [13], in assay [14], in [15], in [16] and in [17] was inactive.

For orientation: AC50 means the concentration at which the activity in the assay is half-maximal.
